PMC6925144, “A prospective compound screening contest identified broader inhibitors for Sirtuin 1” (Scientific Reports, 2019)
In all, about 3,200 compounds were measured (“TSA(with NAD+) / Primary screening (TSA) / delta Tm (K)”: median about -0.04, highest 2% from about 0.37 on). This excerpt belongs to a sample that is enriched for the highest values.

What follows are compounds tested against NAD-dependent deacetylase Sirtuin 1 (human, UniProt Q96EB6) (assay: primary screen, delta tm). Details: 10 µM.
Chain of NAD-dependent deacetylase Sirtuin 1 (Q96EB6 2-747 limits assumed): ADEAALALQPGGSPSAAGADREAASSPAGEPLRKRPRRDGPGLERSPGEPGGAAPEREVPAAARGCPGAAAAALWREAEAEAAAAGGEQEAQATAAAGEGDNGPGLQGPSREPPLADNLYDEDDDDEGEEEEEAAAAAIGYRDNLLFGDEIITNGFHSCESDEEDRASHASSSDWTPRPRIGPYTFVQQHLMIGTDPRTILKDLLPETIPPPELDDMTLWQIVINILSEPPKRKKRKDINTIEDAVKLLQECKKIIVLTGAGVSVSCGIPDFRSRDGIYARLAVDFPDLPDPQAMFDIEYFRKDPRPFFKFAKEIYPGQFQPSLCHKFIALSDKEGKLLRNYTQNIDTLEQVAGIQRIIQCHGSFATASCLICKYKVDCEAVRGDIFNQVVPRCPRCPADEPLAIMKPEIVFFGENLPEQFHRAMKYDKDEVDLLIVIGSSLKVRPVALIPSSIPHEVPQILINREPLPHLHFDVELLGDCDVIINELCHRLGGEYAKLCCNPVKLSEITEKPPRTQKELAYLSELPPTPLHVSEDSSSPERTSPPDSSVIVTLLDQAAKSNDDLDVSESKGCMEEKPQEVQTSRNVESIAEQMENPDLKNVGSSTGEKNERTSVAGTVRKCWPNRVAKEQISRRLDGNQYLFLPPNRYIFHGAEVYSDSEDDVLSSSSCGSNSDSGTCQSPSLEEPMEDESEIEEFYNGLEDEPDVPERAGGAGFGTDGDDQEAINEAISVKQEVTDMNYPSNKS
Parameters: single well (n = 1, as 'the same TSA')
Experimental: A total of 3,192 compounds extracted from the proposed lists were first screened by thermal shift assay (TSA), which determined a melting temperature shift (ΔTm) of Sirtuin 1 upon the addition of a test compound at a concentration of 10 µM (n = 1) with primary hit criteria of ΔTm > 0.45 K or ΔTm < −1.5 K. Primary hits (48 compounds) were retested in the same assay at three concentrations (5, 10, 20 µM, n = 4) for hit confirmation and for dose-dependency check. Secondary hits (41 compounds) were checked their selectivity for Sirtuin 1 based on counterscreening on unrelated protein targets (bovine carbonic anhydrase (CA) and recombinant SH2 domain of hABL1 kinase (ABL1)) at three different concentrations (5, 10, 20 µM, n = 4), which yielded 38 hit compounds, hereafter referred to as TSA hits. The TSA screening above was conducted in the absence of NAD+. As noted, the structure of Sirtuin 1 is different in the presence of NAD+ and substrate. The chemical profile of TSA hits found from the different conditions could be different. […] As a result, 39 TSA hits were found.

Row | SMILES | TSA(with NAD+) / Primary screening (TSA) / delta Tm (K)
1 | COc1ccc2cc(/C=C/C(=O)Nc3ccc(C(N)=O)cc3)ccc2c1 | 0.76
2 | CC(C)C(NC(=O)CCCn1c(=O)oc2cc([N+](=O)[O-])ccc21)c1nnc2ccccn12 (stereo not shown) | -0.11
3 | NC(=O)c1cc(C2CCCN(c3nccc(-n4cccn4)n3)C2)n[nH]1 (stereo not shown) | 0.05
4 | CN(c1ccccc1)S(=O)(=O)c1cccc(NC(=O)COC(=O)C23CC4CC(CC(C4)C2)C3)c1 | 0.13
5 | NC(=O)C1CCN(c2nc(CN3CCCCC3)nc3sc4c(c23)CCC4)CC1 | -0.19
6 | O=C(NCc1ccccc1O)c1ccc2c(c1)C(=O)c1ccccc1-2 | -0.03
7 | CN(c1ccccc1)S(=O)(=O)c1cccc(C(=O)Nc2ccccc2)c1 | -0.01
8 | CC12CCC(C/C1=N/N=C1/CC3CCC1(C)C3(C)C)C2(C)C | -0.29
9 | COc1ccccc1NS(=O)(=O)c1cccc(NC(=O)c2oc3ccccc3c2CSC)c1 | -0.08
10 | NC(=O)c1cccc(NC(=O)c2cc3c(s2)-c2ccccc2CC3)c1 | 0.88
11 | COc1cc(-c2nc(-c3ccccc3)c(-c3ccccc3)[nH]2)ccc1OS(=O)(=O)c1ccc(C)cc1 | 0.05
12 | COC(=O)c1ccccc1Nc1ccnc(Cl)n1 | -0.11
13 | CN(c1ccccc1)S(=O)(=O)c1cccc(NC(=O)c2cccc(C#N)c2)c1 | 0.08
14 | CC(CNCCS(=O)(=O)C(C)(C)C)c1ccccc1 (stereo not shown) | -0.03
15 | Cc1ncc(CN2CCC(Nc3ccc4nnnn4n3)C(C)C2)s1 (stereo not shown) | 0.09
16 | COc1ccc(NC(=O)c2cccc(S(=O)(=O)N(C)c3ccc(OC)cc3)c2)cc1 | -0.02
17 | CCCCn1ccnc1C(=O)c1cccc(S(=O)(=O)N(C)c2ccccc2)c1 | -0.08
18 | O=C(COC(=O)c1ccc2c(c1)S(=O)(=O)c1ccccc1C2=O)Nc1ncc(Cl)cc1Cl | 0.15
19 | CCOc1ccc(/C=C(/C#N)C(=O)c2c[nH]c3cc(F)ccc23)cc1 | -0.03
20 | O=C1COc2cc(C(=O)Nc3ccc4c(c3)-c3ccccc3C4)ccc2N1 | 0.11
21 | COc1ccc(NC(=O)c2ccccc2NC(=O)COC(=O)C23CC4CC(CC(O)(C4)C2)C3)cc1 | -0.04
22 | Cc1ccc([N+](=O)[O-])cc1S(=O)(=O)Nc1ccc(C(=O)OC(C)C(=O)NC23CC4CC(CC(C4)C2)C3)cc1 (stereo not shown) | 0.76
23 | Cc1ccc(N(C)S(=O)(=O)c2cccc(C(=O)Nc3ccc(C(N)=O)cc3)c2)cc1 | 0.46

Row | SMILES | TSA(with NAD+) / Primary screening (TSA) / delta Tm (K)
24 | CCC(=O)Nc1cccc(C(=O)NNC(=O)c2nc(-c3ccccc3)n(-c3ccccc3)n2)c1 | -0.06
25 | CN(c1ccccc1)S(=O)(=O)c1cccc(NC(=O)c2cc(Cl)nc3ccccc23)c1 | 0.16
26 | O=C1/C(=C/c2ccccc2)Oc2cc(O)ccc21 | -0.06
27 | Cc1ccc(C23CC4CC(CC(C(=O)OC(C)C(=O)Nc5ccc(S(N)(=O)=O)cc5)(C4)C2)C3)cc1C (stereo not shown) | 0.43
28 | O=C(CCc1ccccc1)Nc1ccccc1Cc1ccccc1 | -0.06
29 | O=C(COC(=O)c1cccc(NS(=O)(=O)/C=C/c2ccccc2)c1)NC12CC3CC(CC(C3)C1)C2 | -0.01
30 | Cc1ccc(OCc2nc3ccccc3n2Cc2ccccc2)cc1 | -0.21
31 | Cc1ccc(N(C)S(=O)(=O)c2cccc(C(=O)Nc3cc(F)ccc3C)c2)cc1 | -0.01
32 | Cc1ccc(C23CC4CC(CC(C(=O)OCC(N)=O)(C4)C2)C3)cc1C | -0.16
33 | O=C(CCc1c[nH]c2ccccc12)Nc1ccc2nc[nH]c(=O)c2c1 | 0.27
34 | Cc1nc(N2CCC(NC(N)=O)CC2)c2c3c(sc2n1)CCCC3 | -0.03
35 | O=C(Nc1cccc(S(=O)(=O)N2CCOCC2)c1)c1cccc(S(=O)(=O)N2CCc3ccccc32)c1 | 0.41
36 | Cc1ccc(-c2cc(C(=O)OC(C)C(=O)Nc3cccc([N+](=O)[O-])c3)[nH]n2)cc1 (stereo not shown) | 0.25
37 | NC(=O)CCN(Cc1ccccc1)C(=O)COC(=O)C12CC3CC(C1)CC(c1ccccc1)(C3)C2 | -0.03
38 | O=c1cc(CSc2ncc(C(F)(F)F)cc2Cl)nc2ccccn12 | -0.23
39 | O=C(C1=C(O)C(=O)N(CCCN2CCOCC2)C1c1cccc([N+](=O)[O-])c1)c1ccc(F)cc1 (stereo not shown) | 0.06
40 | Cc1ccc(-c2nn(-c3ccccc3)cc2C=C2C(=O)NC(=O)NC2=O)o1 | -0.59
41 | Cc1csc2c(N3CC4CCCN4CC3C)ncnc12 (stereo not shown) | -0.19
42 | CN(c1ccccc1)S(=O)(=O)c1ccc(C(=O)NNC(=O)C23CC4CC(CC(C4)C2)C3)cc1 | 0.08
43 | COc1ccc(CCn2c(C)cc(C(=O)COC(=O)C34CC5CC(CC(O)(C5)C3)C4)c2C)cc1 | -0.19
44 | COC(=O)c1cc(-c2csc(NC(=O)c3cccc(NC(=O)c4cnoc4C)c3)n2)c[nH]1 | 0.67
45 | CCNC(=O)c1cccc(NC(=O)C2CCN(S(=O)(=O)c3cc(C(C)(C)C)ccc3C)CC2)c1 | 0.16
46 | C=CCOc1ccc(C(=O)C2=C(O)C(=O)N(CCN3CCOCC3)C2c2ccco2)cc1 (stereo not shown) | -0.01
